# Assay results from PMC7862700, “An all-to-all approach to the identification of sequence-specific readers for epigenetic DNA modifications on cytosine”.
# What was measured:
# Assay in all cases: DAPPL (digital affinity profiling via proximity ligation, sequencing); 10 mM Tris-HCl pH 7.5, 50 mM NaCl, 1 mM DTT, 4% glycerol, room temperature, 30 min; GST-TFs on glutathione beads, 16-mer random dsDNA library, 0.1% formaldehyde crosslink after washing; high values mean tight binding
# FEV = target: T1, FEV (Homo sapiens, UniProt Q99581 1-238); conditions: protein: recombinant; tags: N-terminal GST; dsDNA, one strand shown
# T1 sequence: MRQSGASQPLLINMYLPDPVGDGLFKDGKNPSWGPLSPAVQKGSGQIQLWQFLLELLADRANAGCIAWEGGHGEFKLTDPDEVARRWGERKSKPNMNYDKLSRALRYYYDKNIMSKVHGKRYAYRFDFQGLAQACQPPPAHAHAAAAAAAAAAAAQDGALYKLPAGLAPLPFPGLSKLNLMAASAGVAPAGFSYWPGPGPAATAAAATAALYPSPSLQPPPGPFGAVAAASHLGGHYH
# Procedure, shortened: (§1)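 Sequencing on an Illumina NextSeq500 followed washing, crosslinking with 0.1% formaldehyde, proximity ligation (BsaI/T4 ligase, 1 h, 37 °C) and PCR amplification of pools that had been incubated for 30 min at room temperature with 200 nmole of a random double-stranded 16-mer DNA library in Tris/NaCl/DTT/glycerol buffer. Each pool held DNA-barcoded human transcription factors, expressed in yeast as GST fusions and captured on glutathione beads, plus a tag-only sample. Binding signal is a hexamer's read frequency for a factor divided by its frequency in the tag-only sample.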
# ETV5 = ETV5 (Homo sapiens, UniProt P41161 1-510); conditions: protein: recombinant; tags: N-terminal GST; dsDNA, one strand shown
# Procedure, shortened: as §1
# HSF1 = HSF1 (Homo sapiens, UniProt Q00613 1-529); conditions: protein: recombinant; tags: N-terminal GST; chain copies: 3; dsDNA, one strand shown
# Procedure, shortened: as §1
# SPIC = target: T2, SPIC (Homo sapiens, UniProt Q8N5J4 1-248); conditions: protein: recombinant; tags: N-terminal GST; dsDNA, one strand shown
# T2 sequence: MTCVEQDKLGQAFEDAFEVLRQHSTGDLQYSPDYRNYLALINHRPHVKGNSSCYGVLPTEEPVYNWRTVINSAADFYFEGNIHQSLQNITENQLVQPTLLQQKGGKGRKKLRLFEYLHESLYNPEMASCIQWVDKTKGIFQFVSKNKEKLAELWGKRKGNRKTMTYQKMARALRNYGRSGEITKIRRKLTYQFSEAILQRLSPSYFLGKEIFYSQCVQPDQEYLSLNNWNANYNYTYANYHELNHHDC
# Procedure, shortened: as §1
# ELF4 = ELF4 (Homo sapiens, UniProt Q99607 1-663); conditions: protein: recombinant; tags: N-terminal GST; dsDNA, one strand shown
# Procedure, shortened: as §1
# ELK4 = target: T3, ELK4 (Homo sapiens, UniProt P28324-2 1-405); conditions: protein: recombinant; tags: N-terminal GST; dsDNA, one strand shown
# T3 sequence: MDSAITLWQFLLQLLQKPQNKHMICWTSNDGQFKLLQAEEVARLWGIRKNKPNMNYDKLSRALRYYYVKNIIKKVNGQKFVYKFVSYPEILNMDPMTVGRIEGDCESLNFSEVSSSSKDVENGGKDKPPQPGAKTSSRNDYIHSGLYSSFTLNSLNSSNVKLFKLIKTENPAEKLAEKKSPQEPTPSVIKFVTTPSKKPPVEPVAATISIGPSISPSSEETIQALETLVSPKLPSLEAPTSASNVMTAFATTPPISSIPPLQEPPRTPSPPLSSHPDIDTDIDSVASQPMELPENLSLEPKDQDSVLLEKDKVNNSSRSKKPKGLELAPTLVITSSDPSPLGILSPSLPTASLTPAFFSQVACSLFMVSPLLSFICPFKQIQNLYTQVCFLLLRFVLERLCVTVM
# Procedure, shortened: as §1
# ETV2 = target: T4, ETV2 (Homo sapiens, UniProt O00321 1-342); conditions: protein: recombinant; tags: N-terminal GST; dsDNA, one strand shown
# T4 sequence: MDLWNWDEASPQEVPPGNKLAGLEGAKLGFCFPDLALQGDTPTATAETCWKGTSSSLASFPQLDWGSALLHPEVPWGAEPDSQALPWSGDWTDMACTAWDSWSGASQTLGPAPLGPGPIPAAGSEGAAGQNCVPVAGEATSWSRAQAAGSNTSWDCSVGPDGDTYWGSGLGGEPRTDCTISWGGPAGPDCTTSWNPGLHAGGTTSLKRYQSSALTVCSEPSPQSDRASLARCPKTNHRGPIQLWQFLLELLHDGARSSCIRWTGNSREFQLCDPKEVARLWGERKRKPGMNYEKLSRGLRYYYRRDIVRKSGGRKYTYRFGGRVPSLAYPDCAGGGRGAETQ
# Procedure, shortened: as §1
# ELF3 = target: T5, ELF3 (Homo sapiens, UniProt P78545 1-371); conditions: protein: recombinant; tags: N-terminal GST; dsDNA, one strand shown
# T5 sequence: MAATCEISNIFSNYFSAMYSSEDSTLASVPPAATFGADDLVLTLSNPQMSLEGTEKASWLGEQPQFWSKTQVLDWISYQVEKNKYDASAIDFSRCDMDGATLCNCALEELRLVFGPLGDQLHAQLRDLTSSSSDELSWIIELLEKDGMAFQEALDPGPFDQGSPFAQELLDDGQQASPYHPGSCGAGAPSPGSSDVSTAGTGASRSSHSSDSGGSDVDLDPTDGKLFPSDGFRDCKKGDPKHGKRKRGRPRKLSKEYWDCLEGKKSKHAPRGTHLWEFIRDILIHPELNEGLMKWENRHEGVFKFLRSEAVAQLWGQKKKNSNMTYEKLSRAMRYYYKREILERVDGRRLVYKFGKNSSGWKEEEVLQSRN
# Procedure, shortened: as §1
# CRX = CRX (Homo sapiens, UniProt O43186 1-299); conditions: protein: recombinant; tags: N-terminal GST; dsDNA, one strand shown
# Procedure, shortened: as §1
# Chain of CRX (O43186 whole entry): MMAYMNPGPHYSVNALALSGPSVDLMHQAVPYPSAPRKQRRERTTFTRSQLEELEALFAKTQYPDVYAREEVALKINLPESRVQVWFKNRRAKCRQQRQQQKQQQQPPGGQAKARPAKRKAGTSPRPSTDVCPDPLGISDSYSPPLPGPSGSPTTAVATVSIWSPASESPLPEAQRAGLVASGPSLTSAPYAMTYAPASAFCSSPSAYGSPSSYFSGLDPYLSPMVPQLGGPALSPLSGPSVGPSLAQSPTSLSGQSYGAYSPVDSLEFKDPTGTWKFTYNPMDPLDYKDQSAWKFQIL
# Chain of ETV5 (P41161 whole entry): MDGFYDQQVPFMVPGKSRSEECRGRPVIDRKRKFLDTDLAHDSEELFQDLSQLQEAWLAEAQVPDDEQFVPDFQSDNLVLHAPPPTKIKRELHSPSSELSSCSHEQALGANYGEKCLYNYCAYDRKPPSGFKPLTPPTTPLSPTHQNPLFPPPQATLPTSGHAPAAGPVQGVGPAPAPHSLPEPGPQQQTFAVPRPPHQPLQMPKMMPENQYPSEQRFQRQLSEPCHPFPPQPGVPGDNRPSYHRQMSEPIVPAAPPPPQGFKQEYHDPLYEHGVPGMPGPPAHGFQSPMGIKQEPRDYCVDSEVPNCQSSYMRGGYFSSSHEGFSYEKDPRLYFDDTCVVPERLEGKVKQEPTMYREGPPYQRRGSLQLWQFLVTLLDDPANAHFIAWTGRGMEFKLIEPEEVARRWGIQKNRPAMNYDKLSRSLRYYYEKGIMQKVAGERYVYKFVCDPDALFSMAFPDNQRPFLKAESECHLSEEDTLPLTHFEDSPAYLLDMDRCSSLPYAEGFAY
# Chain of HSF1 (Q00613 whole entry): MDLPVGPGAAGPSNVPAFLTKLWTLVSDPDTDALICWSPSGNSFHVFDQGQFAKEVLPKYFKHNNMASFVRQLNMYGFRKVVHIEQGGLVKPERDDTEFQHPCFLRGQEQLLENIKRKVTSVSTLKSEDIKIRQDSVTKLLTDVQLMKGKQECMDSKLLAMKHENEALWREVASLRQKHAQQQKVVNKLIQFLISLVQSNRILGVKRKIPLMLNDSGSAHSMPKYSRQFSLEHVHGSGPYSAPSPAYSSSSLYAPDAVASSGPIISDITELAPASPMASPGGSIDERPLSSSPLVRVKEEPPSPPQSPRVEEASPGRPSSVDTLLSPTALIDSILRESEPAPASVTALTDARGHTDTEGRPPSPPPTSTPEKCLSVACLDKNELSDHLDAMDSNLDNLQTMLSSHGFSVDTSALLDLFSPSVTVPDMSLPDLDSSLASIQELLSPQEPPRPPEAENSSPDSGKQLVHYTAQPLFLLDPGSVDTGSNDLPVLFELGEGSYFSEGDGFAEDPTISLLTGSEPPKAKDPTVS
# Chain of ELF4 (Q99607 whole entry): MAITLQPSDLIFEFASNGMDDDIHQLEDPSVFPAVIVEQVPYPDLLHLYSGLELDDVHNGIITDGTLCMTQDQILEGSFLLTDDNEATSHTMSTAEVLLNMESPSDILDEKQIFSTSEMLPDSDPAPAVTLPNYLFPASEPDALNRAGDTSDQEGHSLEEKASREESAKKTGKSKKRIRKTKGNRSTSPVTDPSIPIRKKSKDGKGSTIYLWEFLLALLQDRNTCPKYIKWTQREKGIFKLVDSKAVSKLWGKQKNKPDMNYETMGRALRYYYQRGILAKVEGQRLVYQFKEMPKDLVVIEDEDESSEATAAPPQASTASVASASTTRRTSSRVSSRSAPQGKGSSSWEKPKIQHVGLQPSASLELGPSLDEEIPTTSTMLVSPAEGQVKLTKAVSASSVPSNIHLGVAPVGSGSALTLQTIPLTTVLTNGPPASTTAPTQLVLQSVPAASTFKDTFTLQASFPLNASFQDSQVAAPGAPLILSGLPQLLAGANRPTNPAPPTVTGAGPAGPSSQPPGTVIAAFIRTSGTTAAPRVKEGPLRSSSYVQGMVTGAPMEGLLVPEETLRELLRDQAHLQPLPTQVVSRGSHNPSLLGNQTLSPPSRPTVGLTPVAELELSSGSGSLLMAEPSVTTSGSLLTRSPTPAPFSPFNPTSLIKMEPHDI
sequence,measurement,setting,value
AAGCTT,binding signal,FEV,"1.16 fold enrichment (6-mer frequency, TF over GST control)"
same,binding signal,ETV5,"1.25 fold enrichment (6-mer frequency, TF over GST control)"
same,binding signal,HSF1,"1.84 fold enrichment (6-mer frequency, TF over GST control)"
same,binding signal,SPIC,"1.24 fold enrichment (6-mer frequency, TF over GST control)"
same,binding signal,ELF4,"1.25 fold enrichment (6-mer frequency, TF over GST control)"
same,binding signal,ELK4,"1.39 fold enrichment (6-mer frequency, TF over GST control)"
same,binding signal,ETV2,"1.31 fold enrichment (6-mer frequency, TF over GST control)"
same,binding signal,ELF3,"1.29 fold enrichment (6-mer frequency, TF over GST control)"
same,binding signal,CRX,"2.33 fold enrichment (6-mer frequency, TF over GST control)"
